Measured values taken from PubChem BioAssay (Tox21).
Inconclusive results are not listed. Unmarked numbers belong to inactive results. Activity calls are given as the source filed them. Calls follow the shape of the dose curve; as a rule, active = well fitted curve in the direction sought with a large enough effect in the repeat runs; inconclusive = weak or mixed curves; inactive = no such curve, though single readings can be large; an effect the other way counts as inactive or inconclusive.
% is scaled to controls: 0 for no effect and ±100 for the full control effect; potency is read from the fitted curve at half-maximal effect.
Also: nearly all actives have a fitted effect of over 50% in size.

The molecules below were run against Voltage-gated inwardly rectifying potassium channel KCNH2 (Homo sapiens) (UniProt Q12809) (assay: Human Ether-a-go-go-Related Gene (hERG) channel small molecule antagonists: fluorescence cell-based qHTS assay (AID 1671200;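 as to activity change, negative = inhibition: hERG-expressing U2OS cells given a thallium stimulus after FluxOR II dye loading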)). Settings: hERG-U2OS cells, FluxOR thallium flux fluorescence; series mostly up to 76.8 µM; activity change, negative = inhibition: at the top concentration.
Sequence of Voltage-gated inwardly rectifying potassium channel KCNH2 (Homo sapiens) (Q12809 whole entry, looked up): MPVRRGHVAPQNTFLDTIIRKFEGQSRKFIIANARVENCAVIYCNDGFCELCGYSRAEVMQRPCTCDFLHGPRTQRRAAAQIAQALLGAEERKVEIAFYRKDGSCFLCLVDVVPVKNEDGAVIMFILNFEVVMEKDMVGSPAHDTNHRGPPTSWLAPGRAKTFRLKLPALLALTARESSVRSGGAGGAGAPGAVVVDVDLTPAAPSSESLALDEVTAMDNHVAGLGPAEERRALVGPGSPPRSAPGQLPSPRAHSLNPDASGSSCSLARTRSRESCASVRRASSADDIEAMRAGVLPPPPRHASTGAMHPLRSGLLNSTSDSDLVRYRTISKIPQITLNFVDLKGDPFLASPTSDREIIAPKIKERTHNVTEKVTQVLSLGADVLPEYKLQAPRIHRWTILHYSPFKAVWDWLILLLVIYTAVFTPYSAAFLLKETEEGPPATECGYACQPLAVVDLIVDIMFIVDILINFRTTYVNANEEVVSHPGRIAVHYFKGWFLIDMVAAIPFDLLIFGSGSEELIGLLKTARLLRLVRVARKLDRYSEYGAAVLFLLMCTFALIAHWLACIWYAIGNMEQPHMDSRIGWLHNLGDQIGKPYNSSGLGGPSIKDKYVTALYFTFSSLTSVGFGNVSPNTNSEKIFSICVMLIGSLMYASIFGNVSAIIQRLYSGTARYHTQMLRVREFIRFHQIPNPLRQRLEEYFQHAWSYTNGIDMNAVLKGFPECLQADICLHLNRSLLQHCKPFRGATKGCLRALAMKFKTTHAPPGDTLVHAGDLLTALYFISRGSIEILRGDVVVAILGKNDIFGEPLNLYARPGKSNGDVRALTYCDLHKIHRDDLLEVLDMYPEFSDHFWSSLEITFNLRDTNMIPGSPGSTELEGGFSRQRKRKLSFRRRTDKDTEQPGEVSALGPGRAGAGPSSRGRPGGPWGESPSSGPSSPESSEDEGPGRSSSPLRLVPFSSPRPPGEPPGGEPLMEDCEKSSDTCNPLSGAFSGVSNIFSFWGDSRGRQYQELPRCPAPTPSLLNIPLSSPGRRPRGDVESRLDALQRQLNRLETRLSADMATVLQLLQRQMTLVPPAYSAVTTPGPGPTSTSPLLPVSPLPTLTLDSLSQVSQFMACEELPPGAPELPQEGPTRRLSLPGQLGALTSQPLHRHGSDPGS
Procedure, shortened: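 Thallium served as the potassium surrogate; its influx into dye-loaded U2OS cells carrying the channel was measured by fluorescence over 2 min.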
With `Cc1c(Cl)c(=O)oc2cc(O)ccc12` the “activity change, negative = inhibition” value was 4.33%. With `CCOc1ccc([N+](=O)[O-])cc1` the “activity change, negative = inhibition” value was -26.8%. For `c1ccc(C[P+](c2ccccc2)(c2ccccc2)c2ccccc2)cc1`, the Potency was 3.09 µM (active). In the case of `CC(=O)[C@]1(O)Cc2c(O)c3c(c(O)c2[C@@H](O[C@H]2C[C@H](N)[C@H](O)[C@H](C)O2)C1)C(=O)c1ccccc1C3=O`, the “activity change, negative = inhibition” value is reported as 7.01% [at 35.3 µM]. `C=CCc1cc(S(=O)(=O)c2ccc(O)c(CC=C)c2)ccc1O` was tested, and the “activity change, negative = inhibition” value was -4.92%. With `Nc1cccnc1N` the “activity change, negative = inhibition” value was 0.761%. In the case of `c1ccc2cc3c4ccccc4c4ccccc4c3cc2c1`, the “activity change, negative = inhibition” value is reported as -7.65%. With `O=S(=O)(c1ccc(OCc2ccccc2)cc1)c1ccccc1O` the “activity change, negative = inhibition” value was -3.56%. In the case of `O=C(Nc1ccccc1)c1cc(Cl)ccc1O`, the “activity change, negative = inhibition” value is reported as -22.7%. With `O=C(Cl)c1ccc(Cl)cc1Cl` the “activity change, negative = inhibition” value was -6.9%. `c1ccc(-c2ccc(C(c3ccccc3)n3ccnc3)cc2)cc1` (centres undefined) was tested, and the Potency was 7.56 µM (active). `O=C(NCc1ncc(C(F)(F)F)cc1Cl)c1c(Cl)cccc1Cl` was tested, and the “activity change, negative = inhibition” value was 1.63%. With `CN[C@H]1CC[C@@H](c2ccc(Cl)c(Cl)c2)c2ccc(S(N)(=O)=O)cc21` the Potency was 9.77 µM (active). For `N#Cc1nc(Cl)c(Cl)c(Cl)c1Cl`, the “activity change, negative = inhibition” value was -11.6%. For `CCCCCCCCCC[N+](C)(CCCCCCCCCC)CCC[Si](OC)(OC)OC`, the Potency was 2.45 µM (active). In the case of `NCc1cccc(C2CCN(C(=O)c3ccc(C#Cc4ccccc4F)o3)CC2)c1`, the Potency is reported as 11 µM (active). In the case of `CN1CCN(c2ccccc2/C=C2\SCCN(c3ccc(Cl)c(Cl)c3)C2=O)CC1`, the Potency is reported as 2.19 µM (active).

Each molecule was assayed against Cytochrome P450 3A4 (Homo sapiens) (UniProt P08684) (assay: Cytochrome P450 Family 3 Subfamily A Member 4 (CYP3A4) small molecule antagonists: luciferase reporter qHTS assay (AID 1671201)). Settings: P450-Glo CYP3A4 enzyme, luciferin luminescence, 1 h; series mostly up to 115 µM; activity change, negative = inhibition: at the top concentration.
Sequence of Cytochrome P450 3A4 (Homo sapiens) (P08684 whole entry, looked up): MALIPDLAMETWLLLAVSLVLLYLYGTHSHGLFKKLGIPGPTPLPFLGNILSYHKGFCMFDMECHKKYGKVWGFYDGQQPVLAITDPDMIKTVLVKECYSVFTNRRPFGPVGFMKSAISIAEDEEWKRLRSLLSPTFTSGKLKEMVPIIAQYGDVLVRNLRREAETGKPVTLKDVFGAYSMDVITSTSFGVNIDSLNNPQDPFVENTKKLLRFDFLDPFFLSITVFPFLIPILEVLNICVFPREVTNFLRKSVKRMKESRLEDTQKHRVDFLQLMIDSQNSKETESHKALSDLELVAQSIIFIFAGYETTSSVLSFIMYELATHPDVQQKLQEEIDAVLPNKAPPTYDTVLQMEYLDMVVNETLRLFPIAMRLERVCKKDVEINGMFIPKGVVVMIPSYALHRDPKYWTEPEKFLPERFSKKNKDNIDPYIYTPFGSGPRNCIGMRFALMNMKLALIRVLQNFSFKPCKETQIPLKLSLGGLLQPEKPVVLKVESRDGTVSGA
Procedure, shortened: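 Relative luminescence units after 20 min with luciferin detection reagent served as read-out. Beforehand, CYP3A4 turned over a proluciferin substrate for 1 h at room temperature with NADPH regeneration, following 10 min compound preincubation.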
For `Cc1c(Cl)c(=O)oc2cc(O)ccc12`, the “activity change, negative = inhibition” value was -4.24%. With `CCOc1ccc([N+](=O)[O-])cc1` the Potency was 72.1 µM (active). `CCCCCCCCOC(=O)c1cc(O)c(O)c(O)c1` was tested, and the Potency was 35.6 µM (active). For `CC1=C(/C=C/C(C)=C/C=C/C(C)=C\C(=O)O)C(C)(C)CCC1`, the Potency was 22.5 µM (active). With `c1ccc(C[P+](c2ccccc2)(c2ccccc2)c2ccccc2)cc1` the “activity change, negative = inhibition” value was 232%. `C=CCc1cc(S(=O)(=O)c2ccc(O)c(CC=C)c2)ccc1O` was tested, and the Potency was 28.3 µM (active). `Nc1cccnc1N` was tested, and the “activity change, negative = inhibition” value was -11.9%. In the case of `O=S(=O)(c1ccc(OCc2ccccc2)cc1)c1ccccc1O`, the “activity change, negative = inhibition” value is reported as -8.8%. With `O=C(NCc1ncc(C(F)(F)F)cc1Cl)c1c(Cl)cccc1Cl` the Potency was 8.94 µM (active). For `CCCCCCCC/C=C\CCCCCCCC(=O)N(CCO)CCO`, the Potency was 15.8 µM (active). With `CN[C@H]1CC[C@@H](c2ccc(Cl)c(Cl)c2)c2ccc(S(N)(=O)=O)cc21` the Potency was 28.3 µM (active). In the case of `N#Cc1nc(Cl)c(Cl)c(Cl)c1Cl`, the “activity change, negative = inhibition” value is reported as -0.0681%. In the case of `c1ccc(-c2ccccc2-c2ccccc2)cc1`, the “activity change, negative = inhibition” value is reported as 160%. In the case of `CCCCCCCCCC[N+](C)(CCCCCCCCCC)CCC[Si](OC)(OC)OC`, the Potency is reported as 28.3 µM (active). `O=C1CCC/C=C\CCCCCCCCCC1` was tested, and the Potency was 31.7 µM (active). For `NCc1cccc(C2CCN(C(=O)c3ccc(C#Cc4ccccc4F)o3)CC2)c1`, the Potency was 5.64 µM (active). In the case of `CN1CCN(c2ccccc2/C=C2\SCCN(c3ccc(Cl)c(Cl)c3)C2=O)CC1`, the Potency is reported as 3.99 µM (active).
